21 compounds from PubChem BioAssay (NCATS) can be followed below.

Assay [1] is described as follows: qHTS of pediatric cancer cell lines to identify multiple opportunities for drug repurposing: Primary screen for U-2 OS cells (AID 1347096).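 Further: plate controls were DMSO wells for no effect and bortezomib positive control wells for full effect; nearly all actives have a fitted effect of over 50% in size.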 The essentials:
(§1)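 Cells (500-1,000/well) in growth media were settled 5 h at 37 degrees C, then given compounds for 48 h. Viability was read as CellTiter-Glo luminescence. Primary runs used MIPE at 11 points (0.78 nM-46 µM) and NPC at 8 points (0.59 nM-46 µM); follow-ups used 11 points.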
Background: qHTS replaces the single test concentration by a dilution series.

A short description of assay [2]: qHTS of pediatric cancer cell lines to identify multiple opportunities for drug repurposing: Primary screen for Saos-2 cells (AID 1347097). Further: on the % scale 0 is the no-effect control and ±100 the full control effect; nearly all actives have a fitted effect of over 40% in size. The essentials:
(§2)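 500-1,000 cells/well; 5 h pre-incubation 37 °C/5% CO2; compound pinned; 48 h; CellTiter-Glo, 15 min RT; luminescence. MIPE 11-pt from 0.78 nM, NPC 8-pt from 0.59 nM final. Bortezomib 2.3 µM final as positive control.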

Assay [3] is described as follows: qHTS of pediatric cancer cell lines to identify multiple opportunities for drug repurposing: Primary screen for NB1643 cells (AID 1347099).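 Further: plate controls were DMSO neutral control for no effect and bortezomib positive control for full effect; nearly all actives have a fitted effect of over 50% in size.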 The essentials:
as §2

The nature of assay [4]: qHTS of pediatric cancer cell lines to identify multiple opportunities for drug repurposing: Primary screen for BT-12 cells (AID 1347101).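 Further: plate controls were DMSO for no effect and bortezomib positive control for full effect; nearly all actives have a fitted effect of over 25% in size.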 The essentials:
(§3)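 Cells (500-1,000/well) rested 5 h, then received compounds for 48 h; metabolically active cells were measured by CellTiter-Glo luminescence. Final concentrations spanned up to 46 µM (MIPE, 11-point) or 0.59 nM-46 µM (NPC, 8-point) in primary screens, 11-point in follow-ups.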

A short description of assay [5]: qHTS of pediatric cancer cell lines to identify multiple opportunities for drug repurposing: Primary screen for Rh18 cells (AID 1347102). Further: on the % scale 0 is the no-effect control and ±100 the full control effect; nearly all actives have a fitted effect of over 65% in size. In short, it runs like this: as §1
Assay [6] can be described thus: qHTS of pediatric cancer cell lines to identify multiple opportunities for drug repurposing: Primary screen for OHS-50 cells (AID 1347103). Further: nearly all actives have a fitted effect of over 40% in size. Further: potency means the concentration at half of the fitted maximal effect.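 On activity change, negative = cytotoxic: plate controls were DMSO neutral control for no effect and bortezomib positive control for full effect.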 In short, it runs like this:
as §3

The nature of assay [7]: qHTS of pediatric cancer cell lines to identify multiple opportunities for drug repurposing: Primary screen for RD cells (AID 1347104).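 Further: plate controls were DMSO for no effect and bortezomib for full effect; nearly all actives have a fitted effect of over 55% in size.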 In short, it runs like this: as §2
The nature of assay [8]: qHTS of pediatric cancer cell lines to identify multiple opportunities for drug repurposing: Primary screen for MG 63 (6-TG R) cells (AID 1347105). Further: on the % scale 0 is the no-effect control and ±100 the full control effect; nearly all actives have a fitted effect of over 50% in size. In short, it runs like this: as §2
Assay [9] can be described thus: qHTS of pediatric cancer cell lines to identify multiple opportunities for drug repurposing: Primary screen for Rh30 cells (AID 1347107). Further: series mostly up to about 46 µM; on the % scale 0 is the no-effect control and ±100 the full control effect; nearly all actives have a fitted effect of over 75% in size. The essentials:
as §1

Assay [10] can be described thus: qHTS of pediatric cancer cell lines to identify multiple opportunities for drug repurposing: Primary screen for Rh41 cells (AID 1347108).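 Further: series mostly up to about 46 µM; luminescence drop marks cytotoxic hits; nearly all actives have a fitted effect of over 70% in size.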 The essentials:
as §2

Assay [11] is described as follows: qHTS of pediatric cancer cell lines to identify multiple opportunities for drug repurposing: Primary screen for SK-N-SH cells (AID 1347098). Further: nearly all actives have a fitted effect of over 65% in size. Further: potency means the concentration at half of the fitted maximal effect.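 On activity change, negative = cytotoxic: DMSO served as neutral control and bortezomib at 2.3 µM as positive control; on the % scale 0 is the no-effect control and ±100 the full control effect.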 In short, it runs like this: as §3
Assay [12] in a line: qHTS of pediatric cancer cell lines to identify multiple opportunities for drug repurposing: Primary screen for LAN-5 cells (AID 1347100).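 Further: plate controls were DMSO neutral control for no effect and bortezomib positive control for full effect.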 The essentials:
as §1

A short description of assay [13]: qHTS of pediatric cancer cell lines to identify multiple opportunities for drug repurposing: Primary screen for control Hh wild type fibroblast cells (AID 1347106).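 Further: series mostly up to about 46 µM; on the % scale 0 is the no-effect control and ±100 the full control effect; a drop in luminescence marks cytotoxicity and a rise apparent proliferation; nearly all actives have a fitted effect of over 55% in size.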 The essentials:
as §1

Each structure is given as a SMILES string. Inconclusive results are not listed. Unmarked numbers belong to inactive results. The source made the active and inactive calls. The call rests on the fitted dose curve; in most records, active means well fitted curve in the direction sought with a large enough effect; inconclusive means small, poorly fitted or top-dose-only effect, or another doubt; inactive means no such curve, though single readings can be large; an effect the other way counts as inactive or inconclusive.

Regarding `CCCCNC(=O)NS(=O)(=O)c1ccc(C)cc1`, the Potency entry in [1], in assay [2], in [3], in [4], in [5] and in assay [6] was “inactive” in each case. In addition, the Potency entry in [7], in assay [8], in assay [9] and in assay [10] was “inactive” each time.
For `CCOC(=O)C1=C(C)NC(C)=C(C(=O)OC)C1c1cccc([N+](=O)[O-])c1` (stereo not drawn), the Potency entry in [1], in assay [11], in assay [3], in assay [12], in assay [4] and in assay [5] was “inactive” each time. The Potency result in assay [7], in assay [9] and in [10] was “inactive” in each case.
On to `CC(=O)Nc1nnc(S(N)(=O)=O)s1`, for which the Potency result in assay [1], in assay [11], in assay [3], in [4], in assay [5] and in [6] was “inactive” throughout. Also, the Potency entry in assay [7], in assay [8], in assay [9] and in assay [10] was “inactive” in each case. In assay [13], the compound was called inactive.
On to `CN(C)CC[C@@H](c1ccc(Br)cc1)c1ccccn1`, for which the Potency entry in [1], in assay [11], in [3], in assay [12], in [4] and in [5] was “inactive” throughout. Besides, the Potency entry in [7], in [8], in [9] and in assay [10] was “inactive” throughout. In addition, the compound was classed as inactive in assay [13].
For the compound `NC(N)=N/N=C/c1c(Cl)cccc1Cl`, the Potency entry in assay [1], in [2], in [3], in assay [5], in [8] and in assay [9] was “inactive” throughout. The Potency entry in [10] is “inactive”. Also, the compound was called inactive in [13].
On to `CNC1(C)C2CCC(C2)C1(C)C` (stereo not drawn), for which the Potency result in assay [1], in assay [11], in [3], in assay [12], in assay [4] and in assay [5] was “inactive” in each case. In addition, the Potency entry in assay [6], in assay [7], in assay [8], in assay [9] and in assay [10] was “inactive” throughout. Also, in [13], the compound was called inactive.
As for `CCN(Cc1ccncc1)C(=O)C(CO)c1ccccc1` (stereo not drawn), the Potency entry in assay [1], in [11], in [3], in [12], in assay [4] and in [5] was “inactive” throughout. The Potency result in assay [7], in assay [8], in assay [9] and in assay [10] was “inactive” throughout.
On to `CC(C)(Oc1ccc(CCNC(=O)c2ccc(Cl)cc2)cc1)C(=O)O`, for which the Potency entry in assay [1], in assay [11], in assay [3], in [12], in assay [4] and in [5] was “inactive” throughout. Besides, the Potency entry in assay [6], in [7], in [8], in assay [9] and in assay [10] was “inactive” throughout. For the same compound, the call in [13] was inactive.
As for `CCN(CC)CCNC(=O)c1ccc(NC(C)=O)cc1`, the Potency entry in [1], in assay [11], in assay [3], in [12], in [4] and in assay [5] was “inactive” in each case. For the same compound, the Potency entry in [6], in assay [7], in assay [8], in [9] and in assay [10] was “inactive” throughout.
As to `CC(C)NCC(O)c1cc(O)cc(O)c1` (stereo not drawn), the Potency entry in [1], in assay [11], in assay [4], in assay [5], in [6] and in assay [7] was “inactive” in each case. The Potency result in assay [8], in [9] and in assay [10] was “inactive” throughout. The compound was called inactive in [13].
Consider `C(=C\c1ccccc1)/CN1CCN(C(c2ccccc2)c2ccccc2)CC1`, for which the Potency entry in assay [1], in [3], in assay [12], in assay [4], in assay [5] and in assay [9] was “inactive” throughout. In assay [10], the Potency result is “inactive”. Besides, the Potency in [6] was 27.6 µM (active). In assay [13], the call was inactive.
Turning to `CCn1ccnc1CC1COc2ccccc2O1` (stereo not drawn), the Potency entry in assay [1], in assay [11], in assay [3], in assay [12], in assay [4] and in assay [5] was “inactive” each time. Besides, the Potency entry in [6], in assay [7], in [8], in [9] and in assay [10] was “inactive” throughout. Moreover, the compound was called inactive in [13].
Consider `COC(=O)[C@@H](N)Cc1ccc(O)c(O)c1`, for which the Potency result in assay [1], in assay [11], in [3], in assay [4], in assay [5] and in assay [7] was “inactive” throughout. In addition, the Potency result in [8], in [9] and in assay [10] was “inactive” throughout. In addition, in assay [13], the compound was called inactive.
`CCC(=O)c1ccc2c(c1)N(CCCN(C)C)c1ccccc1S2`: the Potency entry in assay [1], in assay [3], in [8], in [9] and in assay [10] was “inactive” throughout. Also, the Potency in [11] is 34.4 µM (active); in assay [6], 30.9 µM (active).
In the case of `CC(=O)OCC1=C(C(=O)O)N2C(=O)[C@@H](NC(=O)Cc3cccs3)[C@H]2SC1`, the Potency entry in assay [1], in assay [11], in assay [3], in assay [4], in assay [5] and in assay [6] was “inactive” each time. Further, the Potency result in [7], in [8], in assay [9] and in assay [10] was “inactive” throughout.
As for `C[N+](C)(C)CCOC(=O)CCC(=O)OCC[N+](C)(C)C`, the Potency result in [1], in [11], in assay [3], in [12], in [4] and in assay [5] was “inactive” each time. In addition, the Potency result in assay [6], in assay [7], in assay [8], in [9] and in [10] was “inactive” in each case.
Regarding `O=C(CCNNC(=O)c1ccncc1)NCc1ccccc1`, the Potency result in assay [1], in assay [3], in assay [12], in assay [4], in assay [5] and in assay [6] was “inactive” throughout. For the same compound, the Potency result in [7], in [8], in [9] and in assay [10] was “inactive” each time.
For `O=C(O)CN(CCOCCOCCN(CC(=O)O)CC(=O)O)CC(=O)O`, the activity change, negative = cytotoxic in assay [2] was -2.21% [at 0.597 µM]; in assay [11], -13% [at 0.741 µM]; in assay [3], 28.6% [at 0.597 µM]; in assay [12] it was 27.7% [at 0.597 µM]; in assay [4], 8.07% [at 0.745 µM]; in assay [5] it was 14.5% [at 0.597 µM]. Besides, the activity change, negative = cytotoxic is 12.9% [at 0.73 µM] in [6]; 10.3% [at 0.597 µM] in [7]; -8.72% [at 0.597 µM] in assay [8]; 5.93% [at 0.597 µM] in assay [13]; 25.4% [at 0.597 µM] in [9]; 18.7% [at 0.597 µM] in [10].
Regarding `NC(=O)c1ncn([C@@H]2O[C@H](CO)[C@@H](O)[C@H]2O)c1O`, the Potency entry in [1], in [3], in assay [12], in assay [4], in [5] and in [7] was “inactive” each time. The Potency entry in [8], in [9] and in assay [10] was “inactive” in each case. The call in assay [13] was inactive.
In the case of `C#CCN(C)CCCOc1ccc(Cl)cc1Cl`, the Potency entry in assay [1], in assay [3], in [12], in assay [4], in assay [5] and in assay [7] was “inactive” each time. Besides, the Potency entry in [8], in assay [9] and in [10] was “inactive” each time.
Regarding `CN(C(=O)CCCOc1ccc2[nH]c(=O)ccc2c1)C1CCCCC1`, the Potency result in assay [1], in [3], in assay [12], in [5], in assay [7] and in assay [8] was “inactive” each time. The Potency entry in assay [9] was “inactive”. Besides, the Potency in assay [6] is 21.9 µM (active). Moreover, in assay [13], the compound was called inactive.
